Measurements published in PubChem BioAssay (NCI).
The panel holds about 79,000 compounds, 15% with a hit somewhere; the sample as a whole holds those more often. Values without a mark were called inactive. Calls of active or inactive are those of the source. Rule as the data show it: active = growth inhibition above about 70%; inactive = the rest. Where a SMILES comes first, the peptide text is derived from it. The star is where a group is joined. Cbz = O=C(OCc1ccccc1)*; OBn = c1ccc(CO*)cc1

Tests used:
[1] = NCI Yeast Anticancer Drug Screen. Data for the rad50 strain (AID 155);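 also: 0% = growth of vehicle-only cultures of the same strain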; settings: S. cerevisiae rad50 strain growth inhibition; at 50.0 µM; stronger effect = higher value
Procedure, shortened: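 Genetically altered yeast (DNA repair pathway); compound treatment; growth inhibition vs vehicle ctrl.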

[2] = NCI Yeast Anticancer Drug Screen. Data for the mec2-1 strain (AID 157); settings: S. cerevisiae mec2-1 strain, at 50.0 µM, stronger effect = higher value
Procedure, shortened: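 Readout is yeast growth inhibition, normalised to vehicle-treated controls, in the mec2-1 strain exposed to compound.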

[3] = NCI Yeast Anticancer Drug Screen. Data for the sgs1 mgt1 strain (AID 161);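 also: 0% = growth of cultures given vehicle only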; settings: S. cerevisiae sgs1 mgt1 strain, at 50.0 µM, stronger effect = higher value
Procedure, shortened: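 This yeast growth screen uses a strain with defined DNA-repair lesions; compound-treated growth is compared with vehicle-treated growth.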

[4] = NCI Yeast Anticancer Drug Screen. Data for the cln2 rad14 strain (AID 165);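 also: 0% = growth equal to vehicle treated cultures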; settings: S. cerevisiae cln2 rad14 strain, at 50.0 µM, stronger effect = higher value
Procedure, shortened: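 Relative to vehicle controls, growth inhibition of compound-treated cln2 rad14 yeast was recorded.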

[5] = NCI Yeast Anticancer Drug Screen. Data for the bub3 strain (AID 167); settings: S. cerevisiae bub3 mutant strain, at 50.0 µM, stronger effect = higher value
Procedure, shortened: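 Yeast carrying a defined mutation is treated with each compound, and growth is compared with that of vehicle-exposed cells to give inhibition.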

[6] = NCI Yeast Anticancer Drug Screen. Data for the mlh1 rad18 strain (AID 175); settings: S. cerevisiae mlh1 rad18 strain growth inhibition; at 50.0 µM; stronger effect = higher value
Procedure, shortened: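 Test agents were incubated with a yeast strain of defined genotype (DNA damage repair defect). Inhibition of growth was derived by comparison with vehicle-exposed cultures.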

Compound | growth inhibition [1] [%] | growth inhibition [2] [%] | growth inhibition [3] [%] | growth inhibition [4] [%] | growth inhibition [5] | growth inhibition [6] [%]
O=C(NC(CO)C(=O)N1CCCC1C(=O)OCc1ccccc1)OCc1ccccc1 (stereo not drawn) (Cbz-Ser-Pro-OBn; configuration not given here) | 8.55 | 7 | 7.05 | 23.9 | 4.45% | 7.6
COC(=O)C1=NOC(COc2ccc([N+](=O)[O-])cc2)C1 (stereo unspecified) | 9.4 | -2.9 | 20.4 | -8.55 | -1.65% | 19.1
O=C1C2C3C=C4c5ccccc5N(c5ccccc5)C4([C@@H]2C(=O)N1c1ccc(F)cc1)[C@H]1C(=O)N(c2ccc(F)cc2)C(=O)[C@@H]31 (stereo partly specified) | 35 | 23.6 | 11.5 | 40.1 | 21.4% | 34.9
O=C(Nc1cc(Cl)ccc1Cl)c1ccc(Cl)cc1 | -1.3 | -14.5 | 4.45 | -44 | -9.7% | -12.7
O=C(Nc1ccccc1)c1ccc(I)cc1 | 7.05 | -31.7 | 8.3 | -7.35 | 3.95% | -25.3
CCOC(=O)/C=C(\N)c1ccccc1 | -7.8 | -13.2 | -15.6 | -43.8 | -30.4% | -6.8
Cc1cc(C)c2c(=O)cc(-c3cccc(F)c3)[nH]c2n1 | 1.35 | -0.65 | -28.2 | 3.8 | -1.3% | -26.1
CCOC(=O)N1CCN(P(=O)(Nc2ccc3nc(NC(=O)OC)[nH]c3c2)Oc2ccccc2)CC1 (stereo unspecified) | -38.5 | -6.9 | 0.55 | -9.4 | -9.65% | -37.1
O=C(O)CCC(NC(=O)/C(=C/c1ccccc1)NC(=O)c1ccccc1)C(=O)O (stereo unspecified) | 4.8 | 6.55 | 31 | 8.75 | 18.2% | -10.4
Oc1ccc(C(c2ccc(O)cc2)c2ccc(O)cc2)cc1 | 2.1 | 3.9 | 29.9 | 19.1 | 22.1% | -18.2
CC(O)CN(CC(C)O)c1ccc2c(c1)Cc1ccccc1-2 (stereo unspecified) | -13.2 | -13.3 | 13.8 | -20.8 | 36% | -4.6
O=C(NC(CC(NC(=O)OCc1ccccc1)NC(=O)OCc1ccccc1)NC(=O)OCc1ccccc1)OCc1ccccc1 | -2.55 | 7.1 | -0.1 | 5.6 | 0.85% | -4.55
CCCCCCCCCCCCCCCc1cc(OC)ccc1S(=O)(=O)O | 22.6 | 5.8 | 15.9 | 30.9 | 3.1% | 15.6
Nc1nc(-c2ccccc2)c(N=Nc2cc(Cl)ccc2Cl)s1 | 4.5 | 1 | -2.3 | -5.05 | 8.2% | -2.1
NC(CCC(=O)NC(CSSCCCCS(=O)O)C(=O)NCC(=O)O)C(=O)O (stereo unspecified) | -1.65 | -8.2 | 11.3 | -10.2 | 14.2% | 1.4
O=c1cc(C=Nc2cccc(Br)c2)[nH]c(=S)[nH]1 | -4.4 | -17.4 | -15.4 | -24.8 | -10.1% | -10
Cc1nc2cccc([N+](=O)[O-])c2c(O)[n+]1C | -13.9 | -10.8 | -12.4 | -17.6 | -9.05% | -17.9
COc1cc(Br)c(C=O)cc1OC | 10.5 | 22.9 | 13.6 | -16.1 | 2.95% | 5.5
C/C(=N/NC(N)=O)c1cn[nH]c1C | -27.6 | -14.8 | 3.7 | -66 | 11.9% | 11.8
Cc1cccc(Nc2c(C(=O)O)cnc3cc4c(cc23)OCO4)c1 | -3.4 | -4.85 | 3.45 | -49.8 | -5.85% | -6.1
CC(C)(C)/C=C/N1N=NC(c2ccccc2)(c2ccccc2)C1=O | 32.6 | 19 | 23.1 | -13.2 | 22.1% | 26.7

Compound | growth inhibition [1] [%] | growth inhibition [2] [%] | growth inhibition [3] [%] | growth inhibition [4] [%] | growth inhibition [5] | growth inhibition [6] [%]
COC(=O)C1=C(C)N(NC(N)=O)C(C)(O)C12CCOC2=O (stereo unspecified) | -3.8 | -2.2 | 2.15 | -56.8 | -5.95% | -14.1
NNC(=O)c1n[nH]n(N)c1=S | 22.6 | 25.1 | 10.9 | -8.65 | -8.65% | 24.2
OCCOc1ccc(C(Cc2ccccc2)N(CCO)CCO)cc1 (stereo unspecified) | -10.1 | 2.15 | 7.5 | -12.6 | 4.7% | -1.45
CC(C)=CCNC(N)=O | 4.95 | -3.8 | -10.5 | 11 | 7.4% | 2.15
Cc1ccc(NC(=S)Nc2ccccc2C)nc1 | 5.95 | 9.35 | 27.9 | 13.1 | 2.6% | 18.9
COc1ccc(C(Cl)=C(c2ccc(OCCN(C)C)cc2)c2ccc(OCCN(C)C)cc2)cc1 | 29.7 | 15.6 | 40.1 | 28.8 | 28.4% | 20.1
CCNC(=O)NCN1CCOCC1 | 26.2 | -0.5 | 16.9 | 9.45 | 0.4% | 9
CCCCCCCCCC(=O)N/N=C\c1cccc2ccccc12 | 0.15 | 17.9 | 1.2 | -14.1 | 24.6% | 16.9
COC(=O)Nc1c2c(nc3ccccc13)-c1ccccc1C(C)(C)C2OC (stereo unspecified) | 49.5 | 12.6 | 58.1 | -7.7 | 84% (active) | 67
COc1ccc(OC)c(-c2cc(C(=O)O)c3cc4ccccc4cc3n2)c1 | 5.85 | 6.05 | -32.8 | -69 | -52.8% | 17.2
CCCCCCCCCCCCCCC/C=C\C(=O)O | 15.2 | -5.8 | -3.4 | 10.3 | 9.45% | 1.4
COC1CCC(/C(C#N)=C/C2CCC(N(C)C)CC2)CC1 (stereo unspecified) | 12.9 | 16.2 | 20.9 | 10.6 | 9.85% | 18.6
NC(=O)N/N=C/c1ccc2c(c1)OCO2 | 20.1 | -7.9 | 0 | 8.45 | -0.15% | 13.8
O=C(N/C(=C\c1ccccc1Cl)c1nc2ccccc2[nH]1)c1ccccc1 | -20.5 | -15.1 | -23 | 10.2 | 38.9% | 10
Nc1nc2c(ncn2C2OC(CO)C3OP(=O)(O)OC32)c(=O)[nH]1 (stereo unspecified) | -8.5 | -5.1 | -19.4 | -29.4 | 0.2% | -15.8
CCc1ccccc1Cc1ccccc1 | 1.8 | -4.75 | -0.2 | 4.65 | -1.55% | 10.7
C=C1CCC2[C@@H](CCC3[C@]2(C)CCC[C@]3(C)C(=O)OC)[C@@H]1CC=O (stereo partly specified) | 11.4 | 10.2 | 9.25 | 23.4 | 9.5% | 14.8
CC(=O)Nc1cnc2ccccc2c1 | 9.65 | -0.4 | 7.1 | -2.8 | 4.6% | -15.7
CC(C)C(NC(=O)C(Cc1ccccc1)NC(=O)[C@H]1CCC[C@H]1NC(=O)C(Cc1ccc(OC(C)(C)C)cc1)NC(=O)OC(C)(C)C)C(N)=O (stereo partly specified) | -11.2 | -6.7 | -15.8 | 18.7 | -7.65% | -0.2
O=C1c2ccccc2C2(O)NC(=S)N(c3ccccc3)C12O (stereo unspecified) | -14.2 | -20.8 | 4.95 | 15.4 | 6.2% | -2.1
